# What was measured:
# Experiment in all cases: DAPPL (digital affinity profiling via proximity ligation, sequencing); 10 mM Tris-HCl pH 7.5, 50 mM NaCl, 1 mM DTT, 4% glycerol, room temperature, 30 min; GST-TFs on glutathione beads, 16-mer random dsDNA library, 0.1% formaldehyde crosslink after washing; high values mean tight binding
# [1] = target: T1, FEV (Homo sapiens, UniProt Q99581 1-238); details: protein: recombinant; tags: N-terminal GST; dsDNA, one strand shown
# T1 sequence: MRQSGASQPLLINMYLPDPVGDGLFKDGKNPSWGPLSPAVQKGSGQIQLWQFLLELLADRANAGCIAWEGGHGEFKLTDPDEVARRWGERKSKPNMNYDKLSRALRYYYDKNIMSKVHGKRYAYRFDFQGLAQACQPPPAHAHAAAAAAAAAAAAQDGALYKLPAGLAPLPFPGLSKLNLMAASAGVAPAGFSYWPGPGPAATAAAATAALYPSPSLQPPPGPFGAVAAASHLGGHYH
# Method in brief: (§1)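 The binding signal reported is, for every hexamer, its read frequency for a factor over its read frequency for the tag-only sample. Reads came from pools of yeast-expressed, GST-fused human transcription factors on glutathione beads, barcoded with DNA and mixed with that sample, which were incubated with 200 nmole of a random double-stranded 16-mer DNA library in Tris/NaCl/DTT/glycerol buffer at room temperature for 30 min. After washing, the pools were crosslinked with 0.1% formaldehyde, proximity-ligated with BsaI/T4 ligase for 1 h at 37 °C, PCR-amplified and sequenced on an Illumina NextSeq500.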
# [2] = target: ETV5 (Homo sapiens, UniProt P41161 1-510); details: protein: recombinant; tags: N-terminal GST; dsDNA, one strand shown
# Method in brief: as §1
# [3] = target: HSF1 (Homo sapiens, UniProt Q00613 1-529); details: protein: recombinant; tags: N-terminal GST; chain copies: 3; dsDNA, one strand shown
# Method in brief: as §1
# [4] = target: T2, SPIC (Homo sapiens, UniProt Q8N5J4 1-248); details: protein: recombinant; tags: N-terminal GST; dsDNA, one strand shown
# T2 sequence: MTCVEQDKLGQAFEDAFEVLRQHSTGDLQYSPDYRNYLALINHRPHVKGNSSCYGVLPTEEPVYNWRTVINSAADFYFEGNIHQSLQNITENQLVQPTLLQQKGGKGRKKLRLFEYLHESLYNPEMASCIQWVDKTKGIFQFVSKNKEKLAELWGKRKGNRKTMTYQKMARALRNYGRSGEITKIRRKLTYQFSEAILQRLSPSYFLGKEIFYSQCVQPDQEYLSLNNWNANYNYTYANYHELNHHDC
# Method in brief: as §1
# [5] = target: ELF4 (Homo sapiens, UniProt Q99607 1-663); details: protein: recombinant; tags: N-terminal GST; dsDNA, one strand shown
# Method in brief: as §1
# [6] = target: T3, ELK4 (Homo sapiens, UniProt P28324-2 1-405); details: protein: recombinant; tags: N-terminal GST; dsDNA, one strand shown
# T3 sequence: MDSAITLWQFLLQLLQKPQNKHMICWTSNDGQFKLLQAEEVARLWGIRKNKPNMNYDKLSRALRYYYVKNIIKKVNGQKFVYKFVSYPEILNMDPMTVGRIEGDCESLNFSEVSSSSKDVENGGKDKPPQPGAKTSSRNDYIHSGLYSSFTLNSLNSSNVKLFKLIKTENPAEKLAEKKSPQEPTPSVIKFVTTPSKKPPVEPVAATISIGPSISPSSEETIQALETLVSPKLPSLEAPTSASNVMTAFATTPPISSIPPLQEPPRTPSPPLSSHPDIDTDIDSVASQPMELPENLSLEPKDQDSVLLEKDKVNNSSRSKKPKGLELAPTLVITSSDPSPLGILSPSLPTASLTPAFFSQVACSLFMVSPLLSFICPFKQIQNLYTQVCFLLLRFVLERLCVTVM
# Method in brief: as §1
# [7] = target: T4, ETV2 (Homo sapiens, UniProt O00321 1-342); details: protein: recombinant; tags: N-terminal GST; dsDNA, one strand shown
# T4 sequence: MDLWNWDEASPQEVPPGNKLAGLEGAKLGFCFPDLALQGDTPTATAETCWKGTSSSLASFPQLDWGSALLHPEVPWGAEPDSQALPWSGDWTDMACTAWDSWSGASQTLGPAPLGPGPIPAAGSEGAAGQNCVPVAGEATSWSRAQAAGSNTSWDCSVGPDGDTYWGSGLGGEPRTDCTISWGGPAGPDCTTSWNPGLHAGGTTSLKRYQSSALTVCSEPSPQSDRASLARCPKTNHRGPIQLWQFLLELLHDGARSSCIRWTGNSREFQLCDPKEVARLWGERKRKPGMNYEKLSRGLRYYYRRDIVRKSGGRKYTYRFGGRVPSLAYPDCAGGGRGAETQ
# Method in brief: as §1
# [8] = target: T5, ELF3 (Homo sapiens, UniProt P78545 1-371); details: protein: recombinant; tags: N-terminal GST; dsDNA, one strand shown
# T5 sequence: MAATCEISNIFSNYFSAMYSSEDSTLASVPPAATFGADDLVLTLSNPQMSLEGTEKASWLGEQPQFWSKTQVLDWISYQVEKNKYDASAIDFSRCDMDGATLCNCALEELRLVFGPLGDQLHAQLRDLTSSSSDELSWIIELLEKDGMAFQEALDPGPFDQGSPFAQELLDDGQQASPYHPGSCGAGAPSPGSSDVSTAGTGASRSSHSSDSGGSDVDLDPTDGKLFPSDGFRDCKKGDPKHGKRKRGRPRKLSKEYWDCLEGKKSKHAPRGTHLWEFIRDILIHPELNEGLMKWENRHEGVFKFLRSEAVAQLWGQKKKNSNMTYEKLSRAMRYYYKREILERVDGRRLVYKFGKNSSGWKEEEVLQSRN
# Method in brief: as §1
# [9] = target: CRX (Homo sapiens, UniProt O43186 1-299); details: protein: recombinant; tags: N-terminal GST; dsDNA, one strand shown
# Method in brief: as §1
# [10] = target: ETV1 (Homo sapiens, UniProt P50549 1-477); details: protein: recombinant; tags: N-terminal GST; dsDNA, one strand shown
# Method in brief: as §1
# [11] = target: T6, ERF (Homo sapiens, UniProt P50548 1-548); details: protein: recombinant; tags: N-terminal GST; dsDNA, one strand shown
# T6 sequence: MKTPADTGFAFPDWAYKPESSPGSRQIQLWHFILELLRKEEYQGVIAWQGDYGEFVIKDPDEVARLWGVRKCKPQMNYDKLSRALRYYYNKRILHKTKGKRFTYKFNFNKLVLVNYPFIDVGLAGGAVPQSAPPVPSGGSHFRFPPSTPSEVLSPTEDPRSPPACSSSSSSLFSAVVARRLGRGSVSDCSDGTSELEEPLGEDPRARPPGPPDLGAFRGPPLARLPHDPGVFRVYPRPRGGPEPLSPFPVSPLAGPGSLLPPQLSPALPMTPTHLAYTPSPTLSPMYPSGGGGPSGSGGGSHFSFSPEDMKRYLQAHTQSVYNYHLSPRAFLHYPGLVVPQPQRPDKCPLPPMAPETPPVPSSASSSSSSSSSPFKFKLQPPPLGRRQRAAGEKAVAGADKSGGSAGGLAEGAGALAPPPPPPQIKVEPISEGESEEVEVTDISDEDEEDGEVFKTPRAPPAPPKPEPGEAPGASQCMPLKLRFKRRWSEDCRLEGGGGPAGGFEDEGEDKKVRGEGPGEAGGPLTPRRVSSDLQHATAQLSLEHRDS
# Method in brief: as §1
# [12] = target: T7, ETV3L (Homo sapiens, UniProt Q6ZN32 1-361); details: protein: recombinant; tags: N-terminal GST; dsDNA, one strand shown
# T7 sequence: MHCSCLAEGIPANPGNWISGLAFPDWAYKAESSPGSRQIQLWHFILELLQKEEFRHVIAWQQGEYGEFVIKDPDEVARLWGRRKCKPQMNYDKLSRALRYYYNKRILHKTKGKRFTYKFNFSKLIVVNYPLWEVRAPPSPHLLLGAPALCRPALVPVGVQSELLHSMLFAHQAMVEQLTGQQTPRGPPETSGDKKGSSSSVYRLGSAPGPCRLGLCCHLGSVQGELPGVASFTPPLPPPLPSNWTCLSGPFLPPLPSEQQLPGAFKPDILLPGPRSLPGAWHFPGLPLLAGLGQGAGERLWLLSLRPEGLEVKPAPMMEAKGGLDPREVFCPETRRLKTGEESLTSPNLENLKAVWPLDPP
# Method in brief: as §1
# [13] = target: T8, ETS2 (Homo sapiens, UniProt P15036 1-469); details: protein: recombinant; tags: N-terminal GST; dsDNA, one strand shown
# T8 sequence: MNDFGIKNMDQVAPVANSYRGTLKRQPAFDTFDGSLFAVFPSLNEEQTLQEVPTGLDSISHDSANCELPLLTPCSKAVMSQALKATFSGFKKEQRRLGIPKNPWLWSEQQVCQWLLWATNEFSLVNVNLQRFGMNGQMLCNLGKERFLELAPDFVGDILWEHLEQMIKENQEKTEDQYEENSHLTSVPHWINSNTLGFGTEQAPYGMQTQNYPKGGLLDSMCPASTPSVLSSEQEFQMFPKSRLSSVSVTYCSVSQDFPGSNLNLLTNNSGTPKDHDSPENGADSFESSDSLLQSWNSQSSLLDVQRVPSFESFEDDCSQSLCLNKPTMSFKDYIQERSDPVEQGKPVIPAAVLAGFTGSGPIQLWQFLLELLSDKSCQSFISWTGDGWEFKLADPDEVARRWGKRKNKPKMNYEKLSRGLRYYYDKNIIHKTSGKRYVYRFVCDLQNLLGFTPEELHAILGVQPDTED
# Method in brief: as §1
# [14] = target: T9, SPDEF (Homo sapiens, UniProt O95238 1-335); details: protein: recombinant; tags: N-terminal GST; dsDNA, one strand shown
# T9 sequence: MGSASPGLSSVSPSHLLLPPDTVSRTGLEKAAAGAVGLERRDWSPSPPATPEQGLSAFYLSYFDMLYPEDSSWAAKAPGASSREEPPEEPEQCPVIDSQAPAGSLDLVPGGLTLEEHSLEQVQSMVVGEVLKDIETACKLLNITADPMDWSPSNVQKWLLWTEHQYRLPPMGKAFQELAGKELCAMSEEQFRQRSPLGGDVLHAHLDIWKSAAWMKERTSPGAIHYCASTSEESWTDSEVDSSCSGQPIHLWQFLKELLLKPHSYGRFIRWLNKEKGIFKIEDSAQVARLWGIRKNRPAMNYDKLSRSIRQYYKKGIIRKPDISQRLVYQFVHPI
# Method in brief: as §1
# [15] = target: T10, ETV7 (Homo sapiens, UniProt Q9Y603 1-341); details: protein: recombinant; tags: N-terminal GST; dsDNA, one strand shown
# T10 sequence: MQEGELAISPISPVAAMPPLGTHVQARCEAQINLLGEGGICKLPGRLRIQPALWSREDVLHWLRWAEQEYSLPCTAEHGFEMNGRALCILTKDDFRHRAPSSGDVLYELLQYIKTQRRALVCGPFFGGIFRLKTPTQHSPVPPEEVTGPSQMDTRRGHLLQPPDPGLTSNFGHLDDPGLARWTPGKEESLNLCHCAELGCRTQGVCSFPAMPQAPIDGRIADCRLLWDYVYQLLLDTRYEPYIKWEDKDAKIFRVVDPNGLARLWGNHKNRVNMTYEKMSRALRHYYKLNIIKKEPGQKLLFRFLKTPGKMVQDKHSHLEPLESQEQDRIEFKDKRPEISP
# Method in brief: as §1
# [16] = target: T11, ELF5 (Homo sapiens, UniProt Q9UKW6-2 1-255); details: protein: recombinant; tags: N-terminal GST; dsDNA, one strand shown
# T11 sequence: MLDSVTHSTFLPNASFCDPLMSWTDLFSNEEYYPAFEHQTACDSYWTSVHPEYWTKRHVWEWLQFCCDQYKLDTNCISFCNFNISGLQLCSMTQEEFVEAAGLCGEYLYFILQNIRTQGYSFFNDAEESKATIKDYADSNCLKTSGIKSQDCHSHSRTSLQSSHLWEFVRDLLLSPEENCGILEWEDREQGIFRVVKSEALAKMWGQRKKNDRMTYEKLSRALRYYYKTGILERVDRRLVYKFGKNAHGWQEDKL
# Method in brief: as §1
# [17] = target: T12, ETV3 (Homo sapiens, UniProt P41162-2 1-143); details: protein: recombinant; tags: N-terminal GST; dsDNA, one strand shown
# T12 sequence: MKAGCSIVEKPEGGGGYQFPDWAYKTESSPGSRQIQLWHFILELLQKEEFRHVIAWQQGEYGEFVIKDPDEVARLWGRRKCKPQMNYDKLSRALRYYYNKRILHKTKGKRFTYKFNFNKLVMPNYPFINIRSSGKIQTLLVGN
# Method in brief: as §1
# [18] = target: ETV6 (Homo sapiens, UniProt P41212 1-452); details: protein: recombinant; tags: N-terminal GST; dsDNA, one strand shown
# Method in brief: as §1
# Chain of CRX (O43186 whole entry): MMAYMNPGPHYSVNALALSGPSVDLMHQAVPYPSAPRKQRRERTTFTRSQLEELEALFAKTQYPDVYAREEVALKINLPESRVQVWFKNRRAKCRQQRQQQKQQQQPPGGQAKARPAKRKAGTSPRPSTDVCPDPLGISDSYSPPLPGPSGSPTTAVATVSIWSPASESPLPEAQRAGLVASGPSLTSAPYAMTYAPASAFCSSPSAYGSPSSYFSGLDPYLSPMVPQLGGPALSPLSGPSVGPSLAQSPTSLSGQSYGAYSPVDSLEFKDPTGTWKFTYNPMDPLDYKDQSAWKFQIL
# Chain of ETV6 (P41212 whole entry): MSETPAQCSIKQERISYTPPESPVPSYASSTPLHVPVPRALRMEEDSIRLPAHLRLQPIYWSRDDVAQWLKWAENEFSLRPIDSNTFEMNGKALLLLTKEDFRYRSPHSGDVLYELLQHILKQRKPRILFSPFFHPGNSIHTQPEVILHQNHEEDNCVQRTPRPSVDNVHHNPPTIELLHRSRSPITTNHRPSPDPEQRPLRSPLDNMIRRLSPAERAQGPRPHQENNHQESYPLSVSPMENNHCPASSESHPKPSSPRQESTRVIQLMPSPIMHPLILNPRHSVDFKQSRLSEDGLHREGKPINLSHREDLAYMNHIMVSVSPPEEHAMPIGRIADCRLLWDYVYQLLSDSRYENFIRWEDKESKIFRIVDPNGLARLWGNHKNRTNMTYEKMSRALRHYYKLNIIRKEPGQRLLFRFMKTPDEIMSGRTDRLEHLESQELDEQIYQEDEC
# Chain of ETV1 (P50549 whole entry): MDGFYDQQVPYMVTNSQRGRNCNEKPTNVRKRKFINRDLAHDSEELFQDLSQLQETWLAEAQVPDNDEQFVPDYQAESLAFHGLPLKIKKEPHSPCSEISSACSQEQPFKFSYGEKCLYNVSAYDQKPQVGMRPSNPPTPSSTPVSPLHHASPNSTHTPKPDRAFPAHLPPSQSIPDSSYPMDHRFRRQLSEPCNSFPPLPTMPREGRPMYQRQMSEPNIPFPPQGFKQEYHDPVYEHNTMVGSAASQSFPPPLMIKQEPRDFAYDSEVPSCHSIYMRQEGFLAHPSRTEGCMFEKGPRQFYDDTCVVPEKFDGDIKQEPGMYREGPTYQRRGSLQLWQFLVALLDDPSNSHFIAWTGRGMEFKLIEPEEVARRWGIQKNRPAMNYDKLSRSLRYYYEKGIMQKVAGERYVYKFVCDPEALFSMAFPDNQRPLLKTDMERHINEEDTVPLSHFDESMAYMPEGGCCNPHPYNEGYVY
# Chain of ELF4 (Q99607 whole entry): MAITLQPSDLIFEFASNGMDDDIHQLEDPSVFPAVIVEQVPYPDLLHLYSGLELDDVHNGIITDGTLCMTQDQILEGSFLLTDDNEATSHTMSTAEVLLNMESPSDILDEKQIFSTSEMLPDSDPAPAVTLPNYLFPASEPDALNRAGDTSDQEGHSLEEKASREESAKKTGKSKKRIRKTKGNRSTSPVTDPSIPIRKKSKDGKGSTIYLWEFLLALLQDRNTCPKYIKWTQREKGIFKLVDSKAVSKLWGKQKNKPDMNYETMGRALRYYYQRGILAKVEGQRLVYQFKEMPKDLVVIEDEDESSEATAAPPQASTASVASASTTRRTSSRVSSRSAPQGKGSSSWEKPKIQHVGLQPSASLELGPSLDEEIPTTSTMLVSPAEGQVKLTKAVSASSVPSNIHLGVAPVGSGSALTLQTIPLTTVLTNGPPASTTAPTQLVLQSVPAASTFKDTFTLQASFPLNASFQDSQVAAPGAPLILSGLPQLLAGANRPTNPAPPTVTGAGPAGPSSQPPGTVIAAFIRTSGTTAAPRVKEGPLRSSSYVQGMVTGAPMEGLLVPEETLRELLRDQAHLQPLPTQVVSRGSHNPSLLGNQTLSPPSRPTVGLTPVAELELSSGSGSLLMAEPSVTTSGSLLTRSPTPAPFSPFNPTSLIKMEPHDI
# Chain of ETV5 (P41161 whole entry): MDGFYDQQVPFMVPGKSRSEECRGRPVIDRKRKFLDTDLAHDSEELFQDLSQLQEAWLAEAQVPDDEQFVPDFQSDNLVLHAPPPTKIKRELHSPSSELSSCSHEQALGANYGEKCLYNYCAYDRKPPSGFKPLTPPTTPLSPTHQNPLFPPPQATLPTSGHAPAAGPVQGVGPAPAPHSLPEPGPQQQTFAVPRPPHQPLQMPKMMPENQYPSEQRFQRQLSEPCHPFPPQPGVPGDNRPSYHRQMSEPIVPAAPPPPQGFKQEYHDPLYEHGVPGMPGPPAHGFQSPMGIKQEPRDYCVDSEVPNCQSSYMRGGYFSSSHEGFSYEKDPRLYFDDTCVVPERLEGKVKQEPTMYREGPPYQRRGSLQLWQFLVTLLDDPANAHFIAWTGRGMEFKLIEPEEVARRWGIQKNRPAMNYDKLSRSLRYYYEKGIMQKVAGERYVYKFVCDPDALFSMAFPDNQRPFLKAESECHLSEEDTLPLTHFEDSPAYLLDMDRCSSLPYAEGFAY
# Chain of HSF1 (Q00613 whole entry): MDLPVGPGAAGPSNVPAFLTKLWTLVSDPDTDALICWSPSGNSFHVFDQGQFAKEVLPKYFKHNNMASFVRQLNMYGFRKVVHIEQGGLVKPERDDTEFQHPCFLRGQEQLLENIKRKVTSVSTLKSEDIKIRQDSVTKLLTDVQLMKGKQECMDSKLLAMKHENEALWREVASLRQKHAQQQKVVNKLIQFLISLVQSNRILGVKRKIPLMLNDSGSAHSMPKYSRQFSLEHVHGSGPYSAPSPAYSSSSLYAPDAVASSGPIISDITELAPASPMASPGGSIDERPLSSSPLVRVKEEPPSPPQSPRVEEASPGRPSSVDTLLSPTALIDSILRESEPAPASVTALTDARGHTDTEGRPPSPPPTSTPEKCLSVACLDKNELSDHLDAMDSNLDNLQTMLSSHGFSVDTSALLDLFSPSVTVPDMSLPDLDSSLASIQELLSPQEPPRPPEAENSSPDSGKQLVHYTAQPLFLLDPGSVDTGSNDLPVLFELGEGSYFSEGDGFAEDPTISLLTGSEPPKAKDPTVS
sequence,measurement,setting,value
ATTCAC,binding signal,[1],"1.23 fold enrichment (6-mer frequency, TF over GST control)"
same,binding signal,[2],"1.21 fold enrichment (6-mer frequency, TF over GST control)"
same,binding signal,[3],"1.13 fold enrichment (6-mer frequency, TF over GST control)"
same,binding signal,[4],"1.1 fold enrichment (6-mer frequency, TF over GST control)"
same,binding signal,[5],"1.31 fold enrichment (6-mer frequency, TF over GST control)"
same,binding signal,[6],"1.35 fold enrichment (6-mer frequency, TF over GST control)"
same,binding signal,[7],"1.21 fold enrichment (6-mer frequency, TF over GST control)"
same,binding signal,[8],"1.27 fold enrichment (6-mer frequency, TF over GST control)"
same,binding signal,[9],"1.14 fold enrichment (6-mer frequency, TF over GST control)"
same,binding signal,[10],"1.29 fold enrichment (6-mer frequency, TF over GST control)"
same,binding signal,[11],"1.21 fold enrichment (6-mer frequency, TF over GST control)"
same,binding signal,[12],"1.21 fold enrichment (6-mer frequency, TF over GST control)"
same,binding signal,[13],"1.29 fold enrichment (6-mer frequency, TF over GST control)"
same,binding signal,[14],"1.21 fold enrichment (6-mer frequency, TF over GST control)"
same,binding signal,[15],"1.24 fold enrichment (6-mer frequency, TF over GST control)"
same,binding signal,[16],"1.19 fold enrichment (6-mer frequency, TF over GST control)"
same,binding signal,[17],"1.23 fold enrichment (6-mer frequency, TF over GST control)"
same,binding signal,[18],"1.17 fold enrichment (6-mer frequency, TF over GST control)"
